# Assay results: PubChem BioAssay (Tox21)
# Results filed as inconclusive are left out. Unmarked numbers belong to inactive results. Active and inactive are the calls of the source. Calls come from the whole dose curve; as a rule, active = well fitted cell-killing curve with a large enough effect in the repeat runs; inconclusive = weak or mixed curves, or effect the other way; inactive = no such curve, though single readings can be large or run the other way.
# Assay: qHTS assay to identify small molecule antagonists of the sonic hedgehog signaling (Shh) pathway - cell viability counter screen (AID 1259367); note: nearly all actives have a fitted effect of over 55% in size
# Details: NIH/3T3 Gli1-Luc viability, CellTiter-Fluor, 24 h; series mostly up to 92.4 µM
# Source text: National Center for Advancing Translational Sciences [NCATS]
# NIH Chemical Genomics Center [NCGC]
# U.S. Environmental Protection Agency [EPA]
# National Institutes of Environmental Health Sciences [NIEHS]
# National Toxicology Program [NTP]
# U.S. Food and Drug Administration [FDA]
# The sonic hedgehog (Shh) pathway is essential for normal embryonic development. Dysregulation of the Shh pathway can cause severe developmental defects in organs. Therefore chemicals that interfere with the pathway are potential developmental toxicants. A cell line designated 3T3Gli1-Luc (DMB/OARSA/CFSAN/FDA, Laurel, MD), a NIH/3T3 derived clone containing stably integrated Gli1-Luc reporter is used to detect chemical interference of the Shh pathway, by changes in the expression of the firefly Luc gene under the control of the Gli1 transcriptional response element. This cell line was used to screen Tox21 libraries for identifying and prioritizing the potential developmental toxicants that interfere Shh pathway. Conditioned medium-stimulated mode was used to screen for chemicals inhibiting Shh signaling. The cytotoxicity of the compounds was tested in parallel by measuring the cell viability using CellTiter-Fluor assay system (Promega, Madison, WI) in the same wells.
# Tox21 Assay Protocol Summary:
# 3T3 Gli1-Luc cells were dispensed at 2,000 per well in 5uL of culture medium into white solid bottom 1536-well plates (Greiner Bio-One, Monroe, NC) using a Multidrop Combi (Thermo Scientific, Waltham, MA) dispenser. The assay plates were incubated at 37 C and 5% CO2 for 4hr, and then 23nL of compounds dissolved in DMSO and positive control were transferred using a Pintool station (Wako, San Diego, CA). The compound transfer was followed by the addition of 1ul conditioned medium or assay buffer using two separate tips of Flying Reagent Dispenser (FRD, Aurora Discovery, San Diego, CA). The assay plates were incubated at 37C and 5% CO2 for 24hr. For viability read, after 23hr of compound treatment, 1uL of CellTiter-Fluor reagent (Promega Corporation, Madison, WI) was added to each well of the assay plates using Flying Reagent Dispenser (FRD, Aurora Discovery, San Diego, CA) and incubated the assay plates at 37C for 1hr. The fluorescence signal was quantified using a ViewLux plate reader (Perkin Elmer, Shelton, CT).
# % is set by controls: 0 for no effect and ±100 for the full control effect.
SMILES,outcome,"viability change, negative = cytotoxic"
NC(=O)CC[C@@H](N)C(=O)O,inactive,
CC(=O)c1ccc(O)c(C(N)=O)c1,inactive,
CC(CC(=O)Cl)CC(C)(C)C (stereo not given),inactive,
N=C(N)S(=O)O,inactive,
O=C(O)P(=O)(O)O,inactive,
O=C1c2ccccc2C(=O)N1CO,inactive,
CC(C)(C)c1ccc(N)cc1,inactive,
C=CCON/C(CCC)=C1\C(=O)CC(C)(C)C(C(=O)OC)=C1O,inactive,
CC(C)C[P+](C)(CC(C)C)CC(C)C,inactive,
CC/C=C\CCOC(=O)c1ccccc1,inactive,
CCOc1ccccc1OCCN[C@H](C)Cc1ccc(OC)c(S(N)(=O)=O)c1,inactive,
CC(=O)OC1CCC(C(C)(C)C)CC1 (stereo not given),inactive,
CC(C)(C)C(=O)NCCCC(=O)O,inactive,
CC(=O)Nc1ccc(S(=O)(=O)Nc2cc(C)on2)cc1,inactive,
CN(C)c1cc(NC(=O)CNC(C)(C)C)c(O)c2c1C[C@H]1C[C@H]3[C@H](N(C)C)C(=O)C(C(N)=O)=C(O)[C@@]3(O)C(=O)C1=C2O,inactive,
NNC(=O)OCc1ccccc1,inactive,
CCCCCC(=O)CC,inactive,
C=CCn1cc[n+](C)c1,inactive,
CCc1ccc(CC)cc1,inactive,
CCCc1ncc(C(=O)O)s1,inactive,

SMILES,outcome,"viability change, negative = cytotoxic"
COc1cc(OC)cc(OC)c1,inactive,
O=P(O)(O)C(O)(Cc1cccnc1)P(=O)(O)O,inactive,
CCOC(=O)COc1ccc2c(C)c(CCN(CC)CC)c(=O)oc2c1Cl,inactive,
COC(=O)C(c1ccccc1Cl)N1CCc2sccc2C1 (stereo not given),inactive,
CCC(C)(C)C,inactive,
CCCCCCCCCCCCCCCC/C=C/C1CC(=O)OC1=O (stereo not given),inactive,
N#Cc1cc(NC(=O)C(=O)O)c(Cl)c(NC(=O)C(=O)O)c1,inactive,
O=S(=O)(O)CC(O)CCl (stereo not given),inactive,
O=Cc1ccccc1S(=O)(=O)O,inactive,
O=c1[nH]c(=O)c2cn[nH]c2[nH]1,inactive,
C[C@@H]1CC[C@@]2(OC1)O[C@H]1C[C@H]3[C@@H]4CC[C@H]5C[C@@H](O)CC[C@]5(C)[C@H]4CC(=O)[C@]3(C)[C@H]1[C@@H]2C,,0.938% [at 8.39 µM]
CCCCCCCC(=O)N(C)C,inactive,
C=CC(=O)OCC[N+](C)(C)C,inactive,
O=C(CCBr)N1CCN(C(=O)CCBr)CC1,inactive,
CCOCCOCCOC(C)=O,inactive,
C[C@H]1COc2c(C3(N)CC3)c(F)cc3c(=O)c(C(=O)O)cn1c23,inactive,
CCOC(=O)[C@H](CCc1ccccc1)N[C@H]1CS[C@H](c2cccs2)CN(CC(=O)O)C1=O,inactive,
C=CCN(CC=C)CC=C,inactive,
CC(=O)SC[C@@H](C)C(=O)N1CCC[C@H]1C(=O)N[C@@H](Cc1ccccc1)C(=O)O,inactive,
CCCCNCC,inactive,
